Several values for one entry are separate records, joined by “and”; a condition that tells them apart may be missing. Equal entries are not always repeated. For some assays here: Entries with a potency or affinity are not part of this list. Activity calls are given as the source filed them. Unless noted, how the calls were made is not given here.

A word on the inhibition: it is the relative decrease from the control value, in per cent. The viability is a per cent measure of how many cells are alive, often set against a control. For orientation: remaining activity means the signal under treatment as a percentage of the control signal.

Test [1] can be described thus: Wnt pathway potentiators raising nuclear beta-catenin – imaging, WNT3A-conditioned medium, mouse C2C12, NPC library, primary screen (AID 1117326; in the data active means nuclear beta-catenin stimulation mostly above about 4.2%, no sharp cut-off; inactive means mostly below about 10%). As to conditions: stronger effect = higher value.
The nature of test [2]: stimulators of insulin release from INS-1E, primary screen, cell-based, 5 mM glucose, NPC library (AID 1117329;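 active means compound raises insulin release from rat beta cells at 5 mM glucose, no numeric limit stated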). Conditions: rat INS-1E insulin secretion, at 10 µM, stronger effect = higher value.
The nature of test [3]: growth inhibition of GSK3B-pretreated HCT116 cells – cell-based, CellTiter-Glo, 0.2 to 20 µM (AID 1117336;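 active means compounds lowering colon cancer cell viability after pretreatment blocking the GSK3B kinase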). Conditions: HCT116 viability after GSK3B inhibitor, at 20 µM, stronger effect = higher value. On the technique in general: In ATP-based viability assays light output follows the ATP content of the culture.
Test [4] can be described thus: inhibition of endothelial tube formation, primary screen, imaging, VEGF stimulated, CD31 staining, tube area, NPC library (AID 1117340;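 active means compound that reduces growth-factor-driven endothelial tube area in a mixed cell culture, no cutoff stated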). Conditions: VEGF-stimulated ADSC/ECFC co-culture, at 10 µM, stronger effect = higher value.
Test [5] in a line: GLP1 release stimulators, primary, NCI-H716, NPC library (AID 1117341;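 active means compound raises GLP1 secretion from the human gut endocrine cells, with no numeric limit stated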). Conditions: NCI-H716 cells, at 10 µM, stronger effect = higher value.
A short description of test [6]: HCT116 colon cancer cell growth inhibition, primary screen, CellTiter-Glo luminescence, NPC library (AID 1117342;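 active means compounds that lower survival of HCT116 colon cancer cells in the luminescence readout, no numeric limit stated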). As to conditions: at 20 µM (top of the series).
Test [7] in a line: reduced SW480 viability measured with CellTiter-Glo, NPC library, primary (AID 1117343;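 active means compounds that lower viability of the colon cancer cells in the luminescence readout, with no numeric limit stated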). As to conditions: CellTiter-Glo luminescence; at 20 µM (top of the series).
A short description of test [8]: NPC library primary testing for decreased DLD-1 cell viability via CellTiter-Glo (AID 1117346;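 active means compounds that lower survival of DLD-1 colon cancer cells in the luminescence readout, no cutoff given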). As to conditions: DLD-1 viability, CellTiter-Glo luminescence; at 20 µM (top of the series).
The nature of test [9]: blockers of polyQ-driven CASP3 activation – cell-based (AID 1583). As to conditions: polyglutamine-induced caspase-3 activation, cell assay; stronger effect = higher value;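 tested at 10 µM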.
Test [10] is described as follows: yeast 75Q aggregation reduction – 75Q-TubU reporter (AID 1593). As to conditions: Yeast 75Q polyglutamine aggregation reporter.
Test [11] can be described thus: restoration of touch response, mutant HTT neurons – whole organism, C. elegans mechanosensory neurons, N-terminal huntingtin (AID 1599). As to conditions: C. elegans polyQ-huntingtin mechanosensory neurons, stronger effect = higher value.
The nature of test [12]: blockers of cytochrome c efflux from mitochondria – biochemical, purified mitochondria (AID 1603).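 Further: mouse liver mitochondria challenged with calcium chloride; signal normalized to the plate average as 100%.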 Conditions: stronger effect = lower value.
A short description of test [13]: polyglutamine aggregate formation blockers (AID 1604). As to conditions: polyglutamine-induced protein aggregation inhibition assay; stronger effect = higher value; tested at 2.5 µM.
The nature of test [14]: glutamate transport activators, MN-1 cells, MN-1 cell line (AID 1612).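 Further: tested at 1 µM final; 0% = mean of DMSO vehicle wells on each plate; positive means more glutamate uptake than control and negative means less.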 Conditions: MN-1 motor neuron cells, stronger effect = higher value.
Test [15] can be described thus: GFP-Q80 aggregate reduction, neuronal-like cells, cell-based, NGF-treated PC12, GFPQ80 (AID 1614).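 Further: lower means fewer inclusions and 0 means no inclusions at all.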 As to conditions: PC12 NGF-treated GFP-polyQ80 inclusion reduction.
The nature of test [16]: 75Q-TubH aggregate inhibition, S. cerevisiae, yeast (AID 1616). Conditions: S. cerevisiae 75Q-TubH polyglutamine aggregation suppression; stronger effect = higher value.
Test [17] can be described thus: compounds altering circadian rhythm period length – cell-based, LOPAC library, luminescence reporter (AID 2774).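 Further: values are relative to mean of DMSO wells on each plate.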 As to conditions: circadian reporter cells, at 7 µM, actives lie on both sides.
Test [18] can be described thus: P. berghei load reduction in hepatocytes – cell-based, HepG2, luciferase luminescence, HepG2 viability, primary screen (AID 624349; in the data active means parasite load remaining mostly below about 12%, no sharp cut-off; inactive means mostly above about 10%;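 further: 100% = mean of DMSO negative control wells on the same plate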). Conditions: P. berghei liver stage in HepG2, luciferase luminescence, concentration not given here; parasite load remaining: stronger effect = lower value; viability: measured here: HepG2 viability without parasites.
Test [19] concerns Hepatitis C virus NS3 helicase. Briefly: blockers of NS3h binding to ssDNA – biochemical, fluorescence polarization, LOPAC1280 library, primary screen (AID 687035; in the data active means inhibition above about 37%). As to conditions: Purified HCV NS3 helicase, Cy5-dT15 ssDNA binding fluorescence polarization; stronger effect = higher value; concentration not given here.
Test [20] in a line: compounds altering Cy5-DNA-NS3h complex signal – biochemical, LOPAC1280, artefact control for HCV NS3 helicase inhibitor project (AID 687037). Conditions: Cy5-DNA-NS3h complex fluorescence interference counterscreen. Background: The purpose of a counterscreen is to sort out artefacts and off-target activity.
In test [21] the target is 6-phosphogluconate dehydrogenase, decarboxylating (Homo sapiens) (UniProt P52209). Briefly: inhibition of human phosphogluconate dehydrogenase – biochemical, recombinant enzyme, NADPH absorbance, primary screen (AID 1159550;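 active means at least 20% inhibition of 6-phosphogluconate dehydrogenase activity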). As to conditions: recombinant 6PGD, NADPH absorbance 341 nm; at 10 µM; stronger effect = higher value.
Test [22] in a line: EMT-state selective cytotoxicity in co-culture – imaging, PC-3E GFP, TEM4-18 mCherry, primary screen (AID 1345086;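 active means compounds killing one labelled cell type while sparing the other, by normalised counts and ratio limits, not self-fluorescent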;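 further: cells exposed to compound for 72 h before imaging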;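 on red/green cell ratio (normalised): normalised mesenchymal count divided by normalised epithelial count so high means epithelial killing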). Conditions: PC-3E GFP / TEM4-18 mCherry co-culture, imaging cell counts, at 1 µM.
The test system of test [23] is Aerobactin synthetase IucA (Klebsiella pneumoniae hvKP1). Briefly: IucA enzyme inhibition, primary screen, biochemical, Spectrum library (AID 1346200).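 Further: 100% = wells without compound and 0% = wells lacking enzyme.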 As to conditions: malachite green pyrophosphate, A620, at 8 µM, stronger effect = lower value.
The test system of test [24] is Aerobactin synthetase IucA (Klebsiella pneumoniae, hypervirulent). The test is described as follows: biochemical IucA inhibition screen of LOPAC library by absorbance (AID 1346212).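 Further: 100% = no compound wells and 0% = no enzyme wells.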 As to conditions: IucA enzyme assay, absorbance (OD) readout; stronger effect = lower value;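 tested at 8 µM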.
Test [25] in a line: viability loss with induced miR-34 in A549 – imaging, A549 dox-inducible miR-34, nuclei and caspase counts, primary screen (AID 1347080;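 active means compounds whose cell count with miR-34 switched on is under 0.7 times the count with it off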). As to conditions: A549 miR-34 inducible, Hoechst nuclei count, 48 h.
The nature of test [26]: blockers of cellular phospholipid synthesis – cell-based, LOPAC library, screen 4, primary screen (AID 1347384). As to conditions: animal cells, phospholipid biosynthesis inhibition screen; at 10 µM.
Test [27] is described as follows: MELAS cybrid and Rieske KO viability enhancers – cell-based, MELAS cybrids, Rieske KO mouse fibroblasts, CellTiter-Glo, primary screen (AID 1508586;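 active means mean z-score across replicates of 1.96 or higher in either the MELAS or the Rieske mutant cell line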;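 further: z relative to plate mean and SD of compound and empty wells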). Conditions: low glucose.
For test [28], the target named is NAD(+) hydrolase SARM1 (Homo sapiens) (UniProt Q6SZW1). Briefly: blocking NAD cleavage by SARM1 SAM-TIR – cell lysate, NAD-Glo luminescence (AID 1508614;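 active means compound whose remaining NAD level is above about 45 nM, limit read from the data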). Conditions: SAM-TIR HEK293T lysate NADase, at 1 µM, stronger effect = higher value.
Test [29] deals with Mitogen-activated protein kinase 7 (Homo sapiens) (UniProt Q13164). Briefly: Gal4-ERK5 driven luciferase induction – cell-based, HTS, primary screen (AID 1508626;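 active means luciferase signal above three times the same-plate solvent-only control wells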;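 further: luciferase driven by Gal4-ERK5 fusion binding five Gal4 sites before minimal TATA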). As to conditions: HeLa Gal4-ERK5 transactivation, 18 h, at 5 µM, stronger effect = higher value.
Test [30] can be described thus: galactose survival enhancers in mitochondrial complex I cybrids – cell-based, galactose medium, ATP luminescence, primary screen (AID 1645843;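 active means z-score of at least 1.8 in each of two replicates, scored against plate mean and spread of sample wells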;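 further: positive z means more ATP and so rescue of galactose-driven cybrid death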). Conditions: complex I mutant cybrid cells, 72 h, stronger effect = higher value.

Chain of 6-phosphogluconate dehydrogenase, decarboxylating (Homo sapiens) (P52209 whole entry, looked up): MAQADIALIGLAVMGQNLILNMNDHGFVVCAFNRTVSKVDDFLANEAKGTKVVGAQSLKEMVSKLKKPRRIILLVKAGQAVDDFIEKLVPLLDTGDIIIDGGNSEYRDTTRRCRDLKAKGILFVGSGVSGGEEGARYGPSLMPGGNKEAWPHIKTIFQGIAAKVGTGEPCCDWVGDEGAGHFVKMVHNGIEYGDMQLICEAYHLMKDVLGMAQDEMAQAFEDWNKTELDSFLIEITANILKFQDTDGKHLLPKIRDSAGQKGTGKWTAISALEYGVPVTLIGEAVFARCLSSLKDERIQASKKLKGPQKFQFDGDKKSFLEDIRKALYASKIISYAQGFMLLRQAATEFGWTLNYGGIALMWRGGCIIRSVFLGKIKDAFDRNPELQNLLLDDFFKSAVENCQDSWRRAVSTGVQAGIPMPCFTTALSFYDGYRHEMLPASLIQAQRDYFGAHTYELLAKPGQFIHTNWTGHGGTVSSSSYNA
Chain of Mitogen-activated protein kinase 7 (Homo sapiens) (Q13164 whole entry, looked up, the tested form may be a part): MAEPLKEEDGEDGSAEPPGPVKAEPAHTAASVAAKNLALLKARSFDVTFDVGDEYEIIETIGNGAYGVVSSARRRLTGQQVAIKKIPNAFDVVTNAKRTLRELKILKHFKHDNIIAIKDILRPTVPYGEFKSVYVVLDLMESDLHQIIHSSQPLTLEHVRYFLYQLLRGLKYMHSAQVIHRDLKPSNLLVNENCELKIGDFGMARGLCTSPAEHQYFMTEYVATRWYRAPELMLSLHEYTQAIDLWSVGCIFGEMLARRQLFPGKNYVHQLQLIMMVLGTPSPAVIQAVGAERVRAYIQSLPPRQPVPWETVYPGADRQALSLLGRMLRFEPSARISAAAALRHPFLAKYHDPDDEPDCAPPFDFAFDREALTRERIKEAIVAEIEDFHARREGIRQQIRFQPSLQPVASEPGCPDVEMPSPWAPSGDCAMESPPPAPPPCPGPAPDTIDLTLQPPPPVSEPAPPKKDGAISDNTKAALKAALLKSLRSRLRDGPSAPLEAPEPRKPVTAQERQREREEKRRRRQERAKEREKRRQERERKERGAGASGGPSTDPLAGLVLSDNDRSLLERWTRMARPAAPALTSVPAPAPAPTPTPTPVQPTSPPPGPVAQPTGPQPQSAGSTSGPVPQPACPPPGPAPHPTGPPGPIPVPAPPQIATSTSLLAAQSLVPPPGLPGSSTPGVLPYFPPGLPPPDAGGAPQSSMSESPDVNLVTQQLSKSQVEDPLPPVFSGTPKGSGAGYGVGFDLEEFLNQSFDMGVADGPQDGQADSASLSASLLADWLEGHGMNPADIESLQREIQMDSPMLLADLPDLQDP
Chain of NAD(+) hydrolase SARM1 (Homo sapiens) (Q6SZW1 whole entry, looked up, the tested form may be a part): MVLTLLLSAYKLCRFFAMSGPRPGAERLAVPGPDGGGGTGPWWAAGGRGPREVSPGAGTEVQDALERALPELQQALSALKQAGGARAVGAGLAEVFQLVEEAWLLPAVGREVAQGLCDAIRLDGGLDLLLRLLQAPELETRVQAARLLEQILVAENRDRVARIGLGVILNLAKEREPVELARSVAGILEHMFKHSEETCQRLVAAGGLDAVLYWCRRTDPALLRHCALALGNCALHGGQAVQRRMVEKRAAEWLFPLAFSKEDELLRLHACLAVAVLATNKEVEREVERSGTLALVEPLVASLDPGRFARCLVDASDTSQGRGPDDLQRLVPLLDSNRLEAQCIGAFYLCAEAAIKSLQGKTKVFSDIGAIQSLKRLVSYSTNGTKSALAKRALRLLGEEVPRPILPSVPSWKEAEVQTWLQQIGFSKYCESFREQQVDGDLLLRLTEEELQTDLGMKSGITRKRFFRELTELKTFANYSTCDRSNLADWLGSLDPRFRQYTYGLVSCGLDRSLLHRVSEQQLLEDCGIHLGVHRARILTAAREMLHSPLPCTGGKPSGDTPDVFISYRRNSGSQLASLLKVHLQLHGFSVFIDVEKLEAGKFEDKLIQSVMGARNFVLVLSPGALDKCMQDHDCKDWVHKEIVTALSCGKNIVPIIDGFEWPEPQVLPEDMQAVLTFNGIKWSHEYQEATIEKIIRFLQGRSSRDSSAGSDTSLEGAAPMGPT

Consider `Oc1ccc([C@H]2CNCc3c2ccc(O)c3O)cc1O`, for which the nuclear beta-catenin stimulation was 0.8% (inactive) in [1] (at 10 µM) and 0.2% in test [1] (stimulation, at 2 µM). In addition, the insulin secretion stimulation in [2] is 3.5% (inactive). Further, the viability decrease in test [3] was 86.5% (active). In test [4], the tube area decrease was 13.1% (inactive). Also, in test [5], the GLP1 secretion stimulation is 23.9% (active). In [6], the inhibition of viability is 57.5% (active). For the same molecule, the results for the viability decrease (inhibition) in [7] and in test [8] were 60.8% (active) and 38.4% (inactive), respectively.

As to `O=[N+]([O-])c1cc(I)c(O)c(I)c1`, the nuclear beta-catenin stimulation in test [1] (at 10 µM) was 18.4% (inactive); in test [1] (stimulation, at 2 µM), 0.7%. The insulin secretion stimulation in [2] is 5.5% (inactive). Also, the viability decrease in test [3] was 95% (active). Also, the tube area decrease in test [4] is 106% (active). Also, in test [5], the GLP1 secretion stimulation is -1% (inactive). In addition, in test [6], the inhibition of viability is 93% (active). For the same molecule, the viability decrease (inhibition) was 101% (active) in [7] and 98.8% (active) in [8].

As to `CC(C)(C)NCC(O)c1ccccc1Cl` (stereo unspecified), the inhibition in test [9] is 4.55%; in test [19], -4% (inactive); in [21], 14% (inactive). Further, in [10], the score amounted to 1.29. The molecule further had a rescue above control in [11] of -6.12. The cytochrome c release ratio in test [12] was 0.96. In test [13], this molecule showed an inhibition of aggregation of 72.5%. The molecule also yielded a glutamate uptake change in test [14] of 2.34%. For the same molecule, the inclusion score in test [15] was found to be 2. Besides, the aggregation suppression score in [16] was 1.28. Also, the period change in test [17] is -0.125 h (inactive). Moreover, the parasite load remaining in [18] is 85.5% (inactive) and 23.5% (inactive). Further, the viability in test [18] was 91.9% and 68.5%. Moreover, the fluorescence ratio (interference) in test [20] was 1 (inactive). Besides, the nuclear beta-catenin stimulation was -0.7% (inactive) in test [1] (at 10 µM) and -0.7% in test [1] (stimulation, at 2 µM). Further, the insulin secretion stimulation in test [2] is -1.2% (inactive). The viability decrease in [3] is -32.4% (inactive). The tube area decrease in test [4] is 5.2% (inactive). For the same molecule, the GLP1 secretion stimulation in test [5] is 0.9% (inactive). Also, the inhibition of viability in test [6] was -0.17% (inactive). The results for the viability decrease (inhibition) in [7] and in [8] were -2.1% (inactive) and -14.4% (inactive), respectively. In test [22] (actives lie on both sides), the red/green cell ratio (normalised) was 0.9 (inactive). The normalised cell number amounted to 1.07 in test [22] (measured here: epithelial PC-3E GFP cell survival) and 0.97 in test [22] (measured here: mesenchymal TEM4-18 mCherry cell survival). The activity remaining in test [23] is 102% (inactive). Besides, in test [24], the remaining activity is 113% (inactive). For the same molecule, the fold change was 0.985 (inactive) and 0.856 (inactive) in test [25] (stronger effect = lower value); 1.26 and 1.33 in [25] (measured here: relative caspase fold change +Dox/-Dox). Moreover, the cell count in [25] (measured here: total cells with miR-34 induction, stronger effect = lower value) is 10200 and 9170; in test [25] (measured here: total cells without miR-34 induction), 10400 and 10700. For the same molecule, the molecule was called inactive in test [26]. Moreover, the z-score was -0.495 (inactive) and -0.187 (inactive) in test [27] (MELAS cybrid survival, CellTiter-Glo 48 h, stronger effect = higher value); 0.0224 and -0.446 in test [27] (Rieske KO mouse fibroblast survival, CellTiter-Glo 72 h); 0.29 (inactive) and 0.245 (inactive) in test [30]. Also, the remaining NAD in test [28] is 10 nM (inactive). Also, the luciferase signal in test [29] is 24 AU (inactive).

These data come from PubChem BioAssay.
